Results published in PubChem BioAssay (EPA / NIEHS).
Calls of active or inactive are those of the source. The calls were made as follows: active = hit-call score of the fitted dose curve at least 0.9, where 1 is the maximum; inactive = score below 0.9.

Columns and labels:
[1] = ATG_E_Box_CIS: Attagene CIS-FACTORIAL HepG2 Assay for human Enhancer Box (E-box) (AID 2282936); conditions: HepG2 E-box cis-reporter transcription, actives raise or lower the signal
Outline: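 Fluorescent reporter fragments separated by capillary electrophoresis gave the signal; mRNA came from HepG2 cells transfected with cis-element reporters and treated 24 h. Curves fitted bidirectionally relative to DMSO controls.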

[2] = ATG_M_61_CIS: Attagene CIS-FACTORIAL HepG2 Assay for M61 Transcription Factor (Internal Marker) (AID 2282937); conditions: HepG2 Attagene CIS-FACTORIAL M61 internal marker reporter; actives raise or lower the signal
Outline: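 Using transiently transfected HepG2 liver cells, reporter transcript levels were assessed 24 h post-dosing by RT-PCR and capillary electrophoresis. Changes in either direction were fitted relative to DMSO controls.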

[3] = ATG_EGR_CIS: Attagene CIS-FACTORIAL HepG2 Assay for human Early Growth Response 1 (EGR1) (AID 2282938); conditions: HepG2 Attagene CIS-FACTORIAL EGR reporter mRNA; actives raise or lower the signal
Outline: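 Fluorescent capillary-electrophoresis signal of reporter cDNA fragments serves as read-out. HepG2 cells bear transiently transfected cis-promoter reporter units and are exposed 24 h; gain- or loss-of-signal is fitted against DMSO.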

[4] = ATG_M_19_CIS: Attagene CIS-FACTORIAL HepG2 Assay for M19 Transcription Factor (Internal Marker) (AID 2282939); conditions: HepG2 Attagene CIS-FACTORIAL M19 internal marker reporter; actives raise or lower the signal
Outline: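 Following a 24 h exposure, RNA from transfected HepG2 cells was reverse-transcribed, PCR-amplified with reporter-specific primers, end-labelled with 6-FAM and HpaI-digested before capillary separation. Values represent gain or loss versus DMSO.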

[5] = ATG_ERE_CIS: Attagene CIS-FACTORIAL HepG2 Assay for Estrogen Response Element (ERE) (AID 2282940); conditions: HepG2 ERE cis-reporter, Attagene RNA transcript; actives raise or lower the signal
Outline: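 HepG2, transient cis-reporter units, 24 h exposure. RNA isolated, oligo(dT) RT, reporter-specific PCR, FAM extension, HpaI cut, CE detection. Gain/loss-of-signal vs DMSO.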

[6] = ATG_Ets_CIS: Attagene CIS-FACTORIAL HepG2 Assay for human Erythroblast Transformation Specific (ETS) (AID 2282941); conditions: HepG2 ETS cis-reporter transcription, actives raise or lower the signal
Outline: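 Cis-regulated reporter mRNA induction in HepG2 (transient transfection), 24 h exposure, RT-PCR plus capillary electrophoresis detection; DMSO serves as negative control and baseline.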

[7] = molecular target: Hepatocyte nuclear factor 3-beta (Homo sapiens) (UniProt Q9Y261); experiment: ATG_FoxA2_CIS: Attagene CIS-FACTORIAL HepG2 Assay for human Forkhead box A2 (FOXA2) (AID 2282942); conditions: HepG2 cis-reporter transcription factor activity, 24 h; actives raise or lower the signal
Sequence of Hepatocyte nuclear factor 3-beta (Homo sapiens) (Q9Y261 whole entry, looked up, the tested form may be a part): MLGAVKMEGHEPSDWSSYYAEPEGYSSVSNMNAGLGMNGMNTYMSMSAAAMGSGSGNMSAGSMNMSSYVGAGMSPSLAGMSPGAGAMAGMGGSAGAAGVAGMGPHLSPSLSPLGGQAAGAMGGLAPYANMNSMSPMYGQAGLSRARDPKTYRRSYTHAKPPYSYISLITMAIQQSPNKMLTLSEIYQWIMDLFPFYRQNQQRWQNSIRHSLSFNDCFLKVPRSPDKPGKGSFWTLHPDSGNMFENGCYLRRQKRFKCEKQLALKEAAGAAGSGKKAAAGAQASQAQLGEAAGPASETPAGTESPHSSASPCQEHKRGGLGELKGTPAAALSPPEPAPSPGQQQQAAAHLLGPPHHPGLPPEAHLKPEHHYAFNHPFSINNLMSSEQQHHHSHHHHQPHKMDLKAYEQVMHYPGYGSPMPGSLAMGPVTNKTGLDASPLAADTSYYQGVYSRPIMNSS
Outline: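 Fluorescence signal of reporter cDNA fragments, separated by capillary electrophoresis, reflects endogenous transcription factor activity in transfected HepG2 after 24 h. Both increases and decreases fitted against DMSO.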

[8] = ATG_FoxO_CIS: Attagene CIS-FACTORIAL HepG2 Assay for human Forkhead box O (FoxO) (AID 2282943); conditions: HepG2 Attagene cis-reporter, FoxO element, mRNA; actives raise or lower the signal
Outline: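 Endogenous transcription factor activity read from multiplexed cis-promoter reporter transcripts in transiently transfected HepG2, 24 h after dosing. Reporter RNA measured via RT-PCR plus capillary electrophoresis of FAM-labeled products; gain or loss relative to DMSO.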

[9] = ATG_GATA_CIS: Attagene CIS-FACTORIAL HepG2 Assay for human GATA Binding Protein (AID 2282944); conditions: HepG2 GATA cis-element reporter, Attagene multiplex mRNA; actives raise or lower the signal
Outline: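 DMSO serves as negative control and baseline for bidirectional fitting of reporter mRNA changes. HepG2 cells bearing transiently transfected cis-promoter reporters were exposed 24 h; transcripts detected via RT-PCR and capillary electrophoresis.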

[10] = ATG_GLI_CIS: Attagene CIS-FACTORIAL HepG2 Assay for human Zinc Finger Protein GLI1 (AID 2282945); conditions: HepG2, Attagene cis-factorial reporter mRNA, GLI element; actives raise or lower the signal
Outline: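 Bidirectional curve fits relative to DMSO, using reporter mRNA levels from RT-PCR plus capillary electrophoresis. Cells were HepG2 transiently carrying cis-regulated reporter constructs, harvested 24 h after dosing.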

[11] = ATG_GRE_CIS: Attagene CIS-FACTORIAL HepG2 Assay for human Glucocorticoid Response Elements (GRE) (AID 2282947); conditions: HepG2 GRE cis-reporter, Attagene multiplex mRNA; actives raise or lower the signal
Outline: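 Multiplexed cis-reporter mRNA induction, HepG2, 24 h post-dose. RT-PCR, FAM-labelled, HpaI-digested amplicons by CE. Bidirectional fit vs DMSO.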

[12] = ATG_ISRE_CIS: Attagene CIS-FACTORIAL HepG2 Assay for human Interferon Regulatory Factor 1 (IRF1) binding to an Interferon-Stimulated Response Element (ISRE) (AID 2282948); conditions: HepG2 ISRE cis-reporter (Attagene), mRNA transcription readout; actives raise or lower the signal
Outline: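 Multiplexed mRNA reporter readout in human liver HepG2 cells: cis-element-driven reporters transfected, compound added for 24 h, transcripts amplified, fluorescently labelled and sized by capillary electrophoresis; curve fitting bidirectional against DMSO.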

[13] = ATG_M_32_CIS: Attagene CIS-FACTORIAL HepG2 Assay for M32 Transcription Factor (Internal Marker) (AID 2282949); conditions: HepG2 Attagene cis-factorial M32 reporter, mRNA; actives raise or lower the signal;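 also: background control marker of the multiplexed CIS panel rather than a real target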
Outline: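 Transient MRTU transfection of HepG2; 24 h compound treatment; TriZol RNA, oligo(dT) RT, reporter PCR, 6-FAM primer extension, HpaI cut, CE. Gain/loss of signal vs DMSO.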

[14] = ATG_M_06_CIS: Attagene CIS-FACTORIAL HepG2 Assay for M06 Transcription Factor (Internal Marker) (AID 2282950); conditions: HepG2 Attagene CIS-FACTORIAL M06 internal marker reporter; actives raise or lower the signal
Outline: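 Fluorescence-labelled RT-PCR products from cis-promoter reporter units, cut with HpaI and resolved by capillary electrophoresis, give the signal. Cells are human HepG2, dosed for 24 h. Serves as background control, fitted relative to DMSO.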

[15] = molecular target: Hypoxia-inducible factor 1-alpha (Homo sapiens) (UniProt Q16665); experiment: ATG_HIF1a_CIS: Attagene CIS-FACTORIAL HepG2 Assay for human Hypoxia Inducible Factor 1 (HIF1A) (AID 2282951); conditions: HepG2 Attagene cis-factorial HIF1a reporter transcription; actives raise or lower the signal
Sequence of Hypoxia-inducible factor 1-alpha (Homo sapiens) (Q16665 whole entry, looked up): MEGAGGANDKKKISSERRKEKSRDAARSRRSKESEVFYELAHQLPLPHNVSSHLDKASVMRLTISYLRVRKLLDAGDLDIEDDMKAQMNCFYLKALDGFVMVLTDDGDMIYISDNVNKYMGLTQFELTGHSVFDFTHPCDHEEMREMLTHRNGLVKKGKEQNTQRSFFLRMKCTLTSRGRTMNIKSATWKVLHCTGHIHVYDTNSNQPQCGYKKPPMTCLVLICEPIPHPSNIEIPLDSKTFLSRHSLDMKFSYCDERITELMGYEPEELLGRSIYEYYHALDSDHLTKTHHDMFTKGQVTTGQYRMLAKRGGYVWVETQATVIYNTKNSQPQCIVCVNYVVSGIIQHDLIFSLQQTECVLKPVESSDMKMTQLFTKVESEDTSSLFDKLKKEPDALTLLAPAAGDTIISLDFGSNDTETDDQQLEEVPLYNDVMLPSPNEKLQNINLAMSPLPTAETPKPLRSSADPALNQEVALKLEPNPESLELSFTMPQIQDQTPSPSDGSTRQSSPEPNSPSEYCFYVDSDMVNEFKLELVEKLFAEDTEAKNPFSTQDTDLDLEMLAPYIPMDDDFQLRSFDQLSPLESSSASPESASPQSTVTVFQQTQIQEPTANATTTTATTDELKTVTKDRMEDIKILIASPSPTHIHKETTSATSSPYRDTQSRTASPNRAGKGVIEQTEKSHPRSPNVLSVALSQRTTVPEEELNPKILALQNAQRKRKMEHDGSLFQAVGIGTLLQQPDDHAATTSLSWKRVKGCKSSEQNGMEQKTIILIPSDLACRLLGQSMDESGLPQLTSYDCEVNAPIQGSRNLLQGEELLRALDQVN
Outline: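 Endogenous-TF cis reporter readout, human HepG2 cells, 24 h incubation; mRNA detected via RT-PCR and capillary electrophoresis fluorescence; DMSO-normalised bidirectional fitting.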

[16] = molecular target: Hepatocyte nuclear factor 6 (Homo sapiens) (UniProt Q9UBC0); experiment: ATG_HNF6_CIS: Attagene CIS-FACTORIAL HepG2 Assay for human Hepatocyte Nuclear Factor 6 (HNF6) (AID 2282952); conditions: HepG2 Attagene cis-factorial HNF6 reporter transcription; actives raise or lower the signal
Sequence of Hepatocyte nuclear factor 6 (Homo sapiens) (Q9UBC0 whole entry, looked up): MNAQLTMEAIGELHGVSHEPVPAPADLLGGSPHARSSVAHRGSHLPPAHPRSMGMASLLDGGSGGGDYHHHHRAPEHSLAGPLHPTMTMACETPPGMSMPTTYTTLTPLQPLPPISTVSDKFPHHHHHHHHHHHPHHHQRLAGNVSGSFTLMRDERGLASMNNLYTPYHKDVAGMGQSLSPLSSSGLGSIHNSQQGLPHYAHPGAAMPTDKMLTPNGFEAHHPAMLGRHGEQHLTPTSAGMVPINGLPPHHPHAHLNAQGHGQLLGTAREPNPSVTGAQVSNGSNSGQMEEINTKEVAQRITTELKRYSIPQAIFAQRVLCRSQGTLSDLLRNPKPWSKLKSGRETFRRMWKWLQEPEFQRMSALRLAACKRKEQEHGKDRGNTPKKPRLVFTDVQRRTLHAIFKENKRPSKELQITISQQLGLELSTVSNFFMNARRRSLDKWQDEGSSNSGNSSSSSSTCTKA
Outline: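 Endogenous factor activity read in transiently transfected HepG2 via promoter-regulated reporter transcripts. RNA harvested 24 h post-dosing, reverse-transcribed, PCR-amplified, FAM-labelled, HpaI-digested and resolved by capillary electrophoresis; fitted in both directions against DMSO.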

[17] = ATG_MRE_CIS: Attagene CIS-FACTORIAL HepG2 Assay for human Metal Responsive Element (MRE) (AID 2282954); conditions: HepG2 MRE cis-reporter transcription, Attagene multiplex; actives raise or lower the signal
Outline: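 Multiplexed cis-reporter assay in human HepG2 liver cells, 24 h incubation with test chemical. Reporter transcripts measured by RT-PCR and capillary electrophoresis; values from bidirectional curve fitting versus DMSO.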

[18] = ATG_PBREM_CIS: Attagene CIS-FACTORIAL HepG2 Assay for human Phenobarbital-responsive Enhancer Module (PBREM) (AID 2282955); conditions: HepG2 PBREM cis-reporter, Attagene multiplexed transcription; actives raise or lower the signal
Outline: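 Readout: reporter mRNA, fluorescent RT-PCR fragments separated by capillary electrophoresis. System: HepG2 transiently transfected with cis-regulated reporter units. Exposure: 24 h. Analysis: bidirectional, DMSO baseline.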

[19] = molecular target: Paired box protein Pax-6 (Homo sapiens) (UniProt P26367); experiment: ATG_Pax6_CIS: Attagene CIS-FACTORIAL HepG2 Assay for human Paired Box 6 (PAX6) (AID 2282956); conditions: HepG2 CIS-FACTORIAL PAX6 reporter transcription, RNA readout; actives raise or lower the signal
Sequence of Paired box protein Pax-6 (Homo sapiens) (P26367 whole entry, looked up): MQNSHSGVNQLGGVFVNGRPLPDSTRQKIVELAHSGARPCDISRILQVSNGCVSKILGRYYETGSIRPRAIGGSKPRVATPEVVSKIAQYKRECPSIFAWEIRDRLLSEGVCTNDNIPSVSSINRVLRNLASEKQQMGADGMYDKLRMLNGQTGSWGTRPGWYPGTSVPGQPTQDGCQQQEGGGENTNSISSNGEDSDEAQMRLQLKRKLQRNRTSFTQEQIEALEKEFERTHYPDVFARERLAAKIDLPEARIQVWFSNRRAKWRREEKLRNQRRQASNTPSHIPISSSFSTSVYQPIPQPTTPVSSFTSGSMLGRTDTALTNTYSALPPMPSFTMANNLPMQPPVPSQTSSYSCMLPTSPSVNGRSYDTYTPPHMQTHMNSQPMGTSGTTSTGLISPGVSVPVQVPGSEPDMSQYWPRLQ
Outline: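 Fluorescent RT-PCR products separated by capillary electrophoresis report PAX6-linked promoter mRNA in HepG2 cells 24 h post-dose. Curves fitted bidirectionally, DMSO as negative control.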

[20] = molecular target: Heat shock factor protein 1 (Homo sapiens) (UniProt Q00613); experiment: ATG_HSE_CIS: Attagene CIS-FACTORIAL HepG2 Assay for human Heat Shock Transcription Factor 1 (HSE) (AID 2282953); conditions: HepG2 HSE cis-reporter, Attagene RNA transcription; actives raise or lower the signal
Sequence of Heat shock factor protein 1 (Homo sapiens) (Q00613 whole entry, looked up): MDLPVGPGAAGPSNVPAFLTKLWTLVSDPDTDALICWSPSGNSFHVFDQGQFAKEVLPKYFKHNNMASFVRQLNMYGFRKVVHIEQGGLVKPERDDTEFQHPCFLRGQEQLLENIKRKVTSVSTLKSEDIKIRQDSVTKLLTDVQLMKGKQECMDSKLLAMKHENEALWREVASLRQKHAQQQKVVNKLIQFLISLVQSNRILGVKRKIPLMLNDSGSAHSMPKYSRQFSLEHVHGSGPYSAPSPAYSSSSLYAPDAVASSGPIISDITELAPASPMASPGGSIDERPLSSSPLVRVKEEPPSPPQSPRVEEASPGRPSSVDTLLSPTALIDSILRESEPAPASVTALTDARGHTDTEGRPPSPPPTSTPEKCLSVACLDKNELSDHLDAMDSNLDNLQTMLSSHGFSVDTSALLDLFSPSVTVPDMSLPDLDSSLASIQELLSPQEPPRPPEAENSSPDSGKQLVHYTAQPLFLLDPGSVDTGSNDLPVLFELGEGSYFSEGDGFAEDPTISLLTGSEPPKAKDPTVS
Outline: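 After a 24 h incubation with test chemical, transfected HepG2 cells were harvested for RNA; reporter transcripts were measured by RT-PCR and capillary electrophoresis. Values reflect gain or loss of signal relative to DMSO.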

Measured: AC50

CC/C(=C\C(=N/O)C(N)=O)C(C)[N+](=O)[O-] (configuration not stated)
inactive: [1] | [2] | [3] | [4] | [5] | [6] | [7] | [8] | [9] | [10] | [11] | [12] | [13] | [14] | [15] | [16] | [17] | [18] | [19]

Cn1cnc([N+](=O)[O-])c1Sc1ncnc2nc[nH]c12
active: [5] 29 µM | [12] 63.3 µM
inactive: [1] | [2] | [3] | [4] | [6] | [7] | [8] | [9] | [10] | [11] | [14] | [16] | [17] | [18] | [19]

CCCC(=O)OCC
active: [15] 0.171 µM
inactive: [1] | [2] | [3] | [4] | [5] | [6] | [7] | [8] | [9] | [10] | [11] | [12] | [13] | [14] | [16] | [17] | [18] | [19]

Nc1ccc(Nc2ccccc2)cc1
inactive: [1] | [2] | [3] | [4] | [6] | [7] | [8] | [9] | [10] | [11] | [12] | [13] | [14] | [15] | [16] | [17] | [18] | [19]
active: [5] 35.1 µM

CCCCCCCCO
inactive: [1] | [2] | [3] | [4] | [5] | [6] | [7] | [8] | [9] | [10] | [11] | [12] | [14] | [15] | [16] | [20] | [17] | [18] | [19]

CCC(C)(C)C(=O)O[C@H]1C[C@@H](C)C=C2C=C[C@H](C)[C@H](CC[C@@H]3C[C@@H](O)CC(=O)O3)[C@H]21
active: [5] 6.94 µM
inactive: [1] | [2] | [3] | [4] | [6] | [7] | [8] | [9] | [10] | [11] | [12] | [14] | [15] | [16] | [17] | [18] | [19]

Cn1c(=O)cc(Oc2ccc(F)cc2F)c2cnc(NCC(C)(C)O)nc21
inactive: [1] | [2] | [3] | [4] | [5] | [6] | [7] | [8] | [9] | [10] | [11] | [12] | [13] | [14] | [15] | [16] | [20] | [17] | [18] | [19]

O=C(O)c1cccc(Oc2ccccc2)c1
inactive: [1] | [2] | [3] | [4] | [5] | [6] | [7] | [8] | [9] | [10] | [11] | [12] | [13] | [14] | [15] | [16] | [17] | [18] | [19]

Cc1ccc(N)cc1O
inactive: [1] | [2] | [3] | [4] | [5] | [6] | [7] | [8] | [9] | [10] | [11] | [12] | [14] | [15] | [16] | [20] | [17] | [18] | [19]

CC(C)CCO
inactive: [1] | [2] | [3] | [4] | [5] | [6] | [7] | [8] | [9] | [10] | [12] | [14] | [15] | [16] | [20] | [17] | [19]

COC(=O)c1ccccc1O
inactive: [1] | [2] | [3] | [4] | [5] | [6] | [7] | [8] | [9] | [10] | [12] | [14] | [15] | [16] | [17] | [19]

CCn1nc(Cc2ccccc2)cc1C1CCN(C[C@H]2C[C@H](N(C)[C@@H](C(=O)O)C(C)C)C[C@@H]2c2cccc(F)c2)CC1
active: [1] 79.3 µM | [3] 155 µM | [5] 5.55 µM | [12] 100 µM | [15] 26.6 µM
inactive: [2] | [4] | [6] | [7] | [8] | [9] | [10] | [11] | [14] | [16] | [17] | [18] | [19]

O=C(NS(=O)(=O)/C=C/c1ccccc1)c1ccc(F)cc1Cl
inactive: [1] | [2] | [3] | [4] | [5] | [6] | [7] | [8] | [9] | [10] | [12] | [14] | [15] | [16] | [17] | [18] | [19]
